Measurements from the supplement of paper PMC11732987, “Enantioselective OTUD7B fragment discovery through chemoproteomics screening and high-throughput optimisation” (Communications Chemistry, 2025).

How the values were obtained:
Assay in all cases: log2 ratio of Biotin-Ahx-Ub-VS probe labelling (fragment/DMSO); higher = less target engagement (more negative = stronger competition), active = hit call of the paper (q ≤ 0.05, log2 ratio ≤ -1)
Details in all cases: compound concentration: 200 uM; treatment time: 3 h
[1] = biological target: USP34 (UniProt Q70CQ2)
Chain of USP34 (Q70CQ2 whole entry, the tested form may be a part): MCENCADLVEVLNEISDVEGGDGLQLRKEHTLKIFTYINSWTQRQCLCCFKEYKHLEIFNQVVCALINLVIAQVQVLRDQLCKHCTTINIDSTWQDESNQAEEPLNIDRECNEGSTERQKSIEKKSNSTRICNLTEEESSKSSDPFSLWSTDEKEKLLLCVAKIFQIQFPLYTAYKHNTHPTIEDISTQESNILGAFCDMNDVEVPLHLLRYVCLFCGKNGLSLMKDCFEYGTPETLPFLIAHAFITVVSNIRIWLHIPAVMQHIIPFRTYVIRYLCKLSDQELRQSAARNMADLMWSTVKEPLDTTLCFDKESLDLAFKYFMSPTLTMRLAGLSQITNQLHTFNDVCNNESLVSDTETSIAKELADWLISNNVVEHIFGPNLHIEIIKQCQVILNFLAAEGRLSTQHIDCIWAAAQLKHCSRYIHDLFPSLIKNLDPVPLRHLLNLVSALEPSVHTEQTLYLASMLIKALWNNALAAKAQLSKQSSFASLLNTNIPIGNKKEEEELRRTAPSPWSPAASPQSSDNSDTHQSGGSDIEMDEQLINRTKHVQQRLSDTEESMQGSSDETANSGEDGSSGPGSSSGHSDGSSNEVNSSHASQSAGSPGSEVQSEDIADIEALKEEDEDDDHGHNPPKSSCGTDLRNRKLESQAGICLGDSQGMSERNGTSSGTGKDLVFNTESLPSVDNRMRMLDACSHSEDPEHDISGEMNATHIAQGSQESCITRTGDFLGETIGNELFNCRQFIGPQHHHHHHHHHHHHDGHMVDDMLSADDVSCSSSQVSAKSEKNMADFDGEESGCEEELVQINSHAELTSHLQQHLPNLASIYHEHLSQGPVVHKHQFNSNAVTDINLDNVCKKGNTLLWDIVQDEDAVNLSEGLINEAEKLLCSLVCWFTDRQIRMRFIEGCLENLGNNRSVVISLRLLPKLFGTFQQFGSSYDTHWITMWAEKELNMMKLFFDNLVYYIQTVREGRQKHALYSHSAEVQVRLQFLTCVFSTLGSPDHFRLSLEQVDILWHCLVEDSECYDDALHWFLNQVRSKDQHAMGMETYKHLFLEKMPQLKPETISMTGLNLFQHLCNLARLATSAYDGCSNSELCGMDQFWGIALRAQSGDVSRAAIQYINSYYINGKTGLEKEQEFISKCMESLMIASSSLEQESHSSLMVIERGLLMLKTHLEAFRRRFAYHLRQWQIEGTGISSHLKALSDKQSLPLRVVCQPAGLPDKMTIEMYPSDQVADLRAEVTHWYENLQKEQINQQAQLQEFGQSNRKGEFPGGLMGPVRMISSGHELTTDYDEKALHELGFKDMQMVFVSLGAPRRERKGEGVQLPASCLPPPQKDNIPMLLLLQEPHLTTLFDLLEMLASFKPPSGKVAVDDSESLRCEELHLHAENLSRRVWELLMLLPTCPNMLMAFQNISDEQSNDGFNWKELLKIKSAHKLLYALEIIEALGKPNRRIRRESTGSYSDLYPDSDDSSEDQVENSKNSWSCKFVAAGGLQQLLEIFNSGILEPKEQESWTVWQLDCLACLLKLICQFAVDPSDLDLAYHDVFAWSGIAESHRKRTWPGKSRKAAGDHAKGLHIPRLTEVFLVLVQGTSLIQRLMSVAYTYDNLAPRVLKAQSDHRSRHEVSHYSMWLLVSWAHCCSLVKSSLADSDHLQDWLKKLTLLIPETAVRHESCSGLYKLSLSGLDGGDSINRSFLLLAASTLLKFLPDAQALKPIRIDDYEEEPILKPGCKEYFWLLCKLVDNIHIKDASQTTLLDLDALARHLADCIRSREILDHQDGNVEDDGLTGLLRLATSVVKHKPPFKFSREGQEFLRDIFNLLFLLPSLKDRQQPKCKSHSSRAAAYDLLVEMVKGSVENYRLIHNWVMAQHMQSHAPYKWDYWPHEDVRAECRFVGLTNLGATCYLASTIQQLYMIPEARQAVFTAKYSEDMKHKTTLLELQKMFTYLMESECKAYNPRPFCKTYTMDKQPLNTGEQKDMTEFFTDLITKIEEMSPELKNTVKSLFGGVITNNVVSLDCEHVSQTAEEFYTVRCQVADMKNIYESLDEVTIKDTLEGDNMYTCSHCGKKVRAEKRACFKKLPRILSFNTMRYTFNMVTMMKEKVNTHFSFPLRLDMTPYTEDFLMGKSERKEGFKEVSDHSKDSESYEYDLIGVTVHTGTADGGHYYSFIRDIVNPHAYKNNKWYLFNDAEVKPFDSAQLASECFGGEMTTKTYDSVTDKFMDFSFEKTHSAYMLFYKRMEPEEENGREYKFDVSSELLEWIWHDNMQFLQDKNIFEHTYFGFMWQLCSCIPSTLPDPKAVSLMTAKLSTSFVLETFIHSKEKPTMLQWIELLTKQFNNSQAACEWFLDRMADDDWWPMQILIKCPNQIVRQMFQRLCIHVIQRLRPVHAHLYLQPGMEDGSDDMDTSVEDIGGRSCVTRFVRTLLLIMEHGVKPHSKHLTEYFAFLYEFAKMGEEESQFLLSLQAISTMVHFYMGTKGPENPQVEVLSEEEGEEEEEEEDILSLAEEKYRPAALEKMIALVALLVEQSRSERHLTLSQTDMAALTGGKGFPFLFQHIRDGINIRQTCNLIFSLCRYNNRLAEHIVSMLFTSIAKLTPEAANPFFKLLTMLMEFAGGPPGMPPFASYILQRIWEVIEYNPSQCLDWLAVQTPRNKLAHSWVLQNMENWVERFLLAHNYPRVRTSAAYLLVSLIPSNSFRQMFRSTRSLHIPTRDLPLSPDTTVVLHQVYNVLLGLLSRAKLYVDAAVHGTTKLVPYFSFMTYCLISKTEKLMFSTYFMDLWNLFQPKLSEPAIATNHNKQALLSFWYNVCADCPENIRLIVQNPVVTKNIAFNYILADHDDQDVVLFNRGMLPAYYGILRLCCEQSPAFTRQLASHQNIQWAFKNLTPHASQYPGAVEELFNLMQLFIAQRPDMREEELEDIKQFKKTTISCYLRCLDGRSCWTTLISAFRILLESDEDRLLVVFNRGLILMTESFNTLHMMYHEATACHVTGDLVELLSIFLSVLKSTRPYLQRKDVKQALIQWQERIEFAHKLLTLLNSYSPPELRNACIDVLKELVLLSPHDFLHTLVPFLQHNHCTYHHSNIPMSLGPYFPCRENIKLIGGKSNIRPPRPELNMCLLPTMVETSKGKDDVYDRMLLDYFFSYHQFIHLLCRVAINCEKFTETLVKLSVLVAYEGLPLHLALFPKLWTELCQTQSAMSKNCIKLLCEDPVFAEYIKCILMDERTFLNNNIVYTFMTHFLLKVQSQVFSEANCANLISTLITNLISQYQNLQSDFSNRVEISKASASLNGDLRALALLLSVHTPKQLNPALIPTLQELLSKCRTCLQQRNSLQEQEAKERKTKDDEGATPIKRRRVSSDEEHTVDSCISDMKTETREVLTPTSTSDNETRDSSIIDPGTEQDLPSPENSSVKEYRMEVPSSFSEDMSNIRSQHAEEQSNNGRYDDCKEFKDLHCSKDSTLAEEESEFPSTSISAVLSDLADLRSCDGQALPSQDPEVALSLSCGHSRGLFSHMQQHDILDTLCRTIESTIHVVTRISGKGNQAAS
In short: (§1)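 HEK293T lysate, 495 µg per sample in Tris/CHAPS/IGEPAL buffer with protease inhibitors, was treated in triplicate with fragment at 200 µM or vehicle for 3 h and then with Biotin-Ahx-Ub-VS at 0.5 µM final for 1 h. Labelled DUBs were NeutrAvidin-enriched, digested with LysC and trypsin, and run by diaPASEF LC-MS/MS. Spectronaut label-free quantities were global-median-normalised, and values are average log2 fragment/vehicle ratios by unpaired t-test on proteins with ≥2 unique peptides.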

[2] = biological target: T1, USP36 (UniProt Q9P275)
T1 sequence (whole entry): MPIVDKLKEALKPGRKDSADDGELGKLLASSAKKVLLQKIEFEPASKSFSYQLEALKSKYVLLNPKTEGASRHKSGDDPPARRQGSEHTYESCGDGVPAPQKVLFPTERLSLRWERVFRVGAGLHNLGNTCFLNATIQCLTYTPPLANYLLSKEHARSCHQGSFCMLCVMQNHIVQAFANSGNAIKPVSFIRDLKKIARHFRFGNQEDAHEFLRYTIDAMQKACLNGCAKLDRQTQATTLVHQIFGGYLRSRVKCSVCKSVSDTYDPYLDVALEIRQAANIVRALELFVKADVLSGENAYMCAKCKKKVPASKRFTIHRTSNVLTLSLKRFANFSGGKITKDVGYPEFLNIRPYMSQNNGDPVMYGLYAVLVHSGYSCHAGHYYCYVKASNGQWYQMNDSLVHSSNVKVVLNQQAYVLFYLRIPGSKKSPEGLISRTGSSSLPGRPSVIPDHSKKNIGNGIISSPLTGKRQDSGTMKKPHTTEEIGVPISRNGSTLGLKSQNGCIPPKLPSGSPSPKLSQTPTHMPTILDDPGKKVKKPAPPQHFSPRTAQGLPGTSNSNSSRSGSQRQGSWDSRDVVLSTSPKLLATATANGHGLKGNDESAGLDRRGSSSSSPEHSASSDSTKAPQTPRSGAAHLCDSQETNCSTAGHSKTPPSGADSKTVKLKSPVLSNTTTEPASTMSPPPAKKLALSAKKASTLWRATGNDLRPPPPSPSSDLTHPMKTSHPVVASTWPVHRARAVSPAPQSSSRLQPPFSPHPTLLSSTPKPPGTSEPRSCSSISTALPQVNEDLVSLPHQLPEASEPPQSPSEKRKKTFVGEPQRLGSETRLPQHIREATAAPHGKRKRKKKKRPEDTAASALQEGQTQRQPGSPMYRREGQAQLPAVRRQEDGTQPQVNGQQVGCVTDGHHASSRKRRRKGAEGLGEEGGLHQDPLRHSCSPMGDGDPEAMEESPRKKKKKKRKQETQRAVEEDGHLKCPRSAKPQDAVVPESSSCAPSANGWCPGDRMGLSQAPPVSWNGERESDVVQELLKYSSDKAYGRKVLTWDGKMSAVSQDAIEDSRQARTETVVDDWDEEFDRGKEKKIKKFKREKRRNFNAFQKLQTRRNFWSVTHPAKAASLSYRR
In short: as §1

[3] = biological target: T2, USP38 (UniProt Q8NB14)
T2 sequence (whole entry): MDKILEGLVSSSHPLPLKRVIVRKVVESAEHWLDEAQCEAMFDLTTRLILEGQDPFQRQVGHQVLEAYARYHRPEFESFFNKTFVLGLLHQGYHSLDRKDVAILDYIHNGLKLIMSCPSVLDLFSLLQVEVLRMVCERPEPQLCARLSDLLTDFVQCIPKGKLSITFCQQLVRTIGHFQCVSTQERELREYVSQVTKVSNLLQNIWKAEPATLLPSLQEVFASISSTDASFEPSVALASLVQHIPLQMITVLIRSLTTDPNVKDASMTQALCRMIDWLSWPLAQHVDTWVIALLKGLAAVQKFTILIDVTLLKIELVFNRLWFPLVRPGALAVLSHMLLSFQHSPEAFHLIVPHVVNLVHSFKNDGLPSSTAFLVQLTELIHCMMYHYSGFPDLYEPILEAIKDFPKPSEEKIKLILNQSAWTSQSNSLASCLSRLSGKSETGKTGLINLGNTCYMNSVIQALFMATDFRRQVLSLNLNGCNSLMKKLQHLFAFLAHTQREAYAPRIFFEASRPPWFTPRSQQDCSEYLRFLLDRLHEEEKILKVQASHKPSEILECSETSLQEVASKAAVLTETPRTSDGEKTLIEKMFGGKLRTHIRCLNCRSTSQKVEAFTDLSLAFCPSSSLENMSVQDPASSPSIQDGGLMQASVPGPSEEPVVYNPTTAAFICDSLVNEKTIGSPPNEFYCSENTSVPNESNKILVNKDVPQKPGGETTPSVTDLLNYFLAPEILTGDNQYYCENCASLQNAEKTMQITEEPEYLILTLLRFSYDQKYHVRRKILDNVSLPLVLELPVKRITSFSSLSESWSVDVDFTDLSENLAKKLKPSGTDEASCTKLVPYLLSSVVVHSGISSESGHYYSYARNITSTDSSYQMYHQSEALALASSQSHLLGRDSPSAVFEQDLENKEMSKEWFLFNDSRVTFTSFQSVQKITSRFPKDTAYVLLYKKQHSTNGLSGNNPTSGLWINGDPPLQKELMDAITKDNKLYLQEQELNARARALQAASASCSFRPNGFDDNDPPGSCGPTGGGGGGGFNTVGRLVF
In short: as §1

[4] = biological target: T3, USP39 (UniProt Q53GS9)
T3 sequence (whole entry): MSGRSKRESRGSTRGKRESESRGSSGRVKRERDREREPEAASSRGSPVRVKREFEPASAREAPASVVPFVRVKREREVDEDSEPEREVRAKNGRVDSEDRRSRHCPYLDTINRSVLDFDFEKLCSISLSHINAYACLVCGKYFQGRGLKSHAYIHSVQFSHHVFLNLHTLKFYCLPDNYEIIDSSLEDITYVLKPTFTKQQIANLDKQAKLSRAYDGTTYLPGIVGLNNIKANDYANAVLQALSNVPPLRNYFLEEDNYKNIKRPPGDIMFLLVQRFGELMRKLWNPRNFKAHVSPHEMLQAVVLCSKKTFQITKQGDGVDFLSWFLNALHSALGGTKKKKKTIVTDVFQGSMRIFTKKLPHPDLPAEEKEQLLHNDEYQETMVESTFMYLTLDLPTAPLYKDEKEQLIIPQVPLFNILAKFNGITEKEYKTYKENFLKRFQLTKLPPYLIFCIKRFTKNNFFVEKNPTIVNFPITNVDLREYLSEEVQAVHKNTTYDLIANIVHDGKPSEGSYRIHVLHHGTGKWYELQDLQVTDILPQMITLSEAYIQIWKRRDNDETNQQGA
In short: as §1

[5] = biological target: T4, USP4 (UniProt Q13107)
T4 sequence (whole entry): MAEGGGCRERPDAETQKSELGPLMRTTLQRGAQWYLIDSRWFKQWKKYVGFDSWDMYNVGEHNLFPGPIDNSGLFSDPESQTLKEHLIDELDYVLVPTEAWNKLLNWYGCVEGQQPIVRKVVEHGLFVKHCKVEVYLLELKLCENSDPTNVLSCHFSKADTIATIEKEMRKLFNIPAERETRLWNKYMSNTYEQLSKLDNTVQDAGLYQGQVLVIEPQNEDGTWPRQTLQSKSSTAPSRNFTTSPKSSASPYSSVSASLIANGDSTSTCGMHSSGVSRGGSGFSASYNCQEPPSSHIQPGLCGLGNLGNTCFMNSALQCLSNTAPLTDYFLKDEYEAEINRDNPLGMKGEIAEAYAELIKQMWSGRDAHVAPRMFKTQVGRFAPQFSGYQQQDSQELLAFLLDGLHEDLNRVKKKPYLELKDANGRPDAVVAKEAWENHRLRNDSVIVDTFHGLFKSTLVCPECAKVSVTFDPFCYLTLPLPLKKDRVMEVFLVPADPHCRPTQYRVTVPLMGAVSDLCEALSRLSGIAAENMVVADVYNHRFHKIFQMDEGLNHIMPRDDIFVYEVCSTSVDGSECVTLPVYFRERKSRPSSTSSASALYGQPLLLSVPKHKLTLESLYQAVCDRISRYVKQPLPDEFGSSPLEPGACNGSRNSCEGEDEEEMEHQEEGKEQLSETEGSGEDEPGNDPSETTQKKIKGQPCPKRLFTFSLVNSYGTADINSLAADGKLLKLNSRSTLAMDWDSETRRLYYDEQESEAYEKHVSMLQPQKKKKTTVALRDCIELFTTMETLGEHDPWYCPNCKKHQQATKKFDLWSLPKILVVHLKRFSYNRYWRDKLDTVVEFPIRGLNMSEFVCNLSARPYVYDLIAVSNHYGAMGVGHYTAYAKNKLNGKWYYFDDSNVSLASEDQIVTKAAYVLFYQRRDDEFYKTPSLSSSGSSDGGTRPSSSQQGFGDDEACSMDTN
In short: as §1

Measured: log2 ratio of Biotin-Ahx-Ub-VS probe labelling

N#Cc1ccc(CNC(=O)CCl)cc1
inactive: [1] -0.0142 | [2] 0.0698 | [3] -0.0952 | [4] 0.191 | [5] -0.0634
